This passage reports binding signal results from paper PMC5700166.

Where a chain is given by its changes, count along the chain named.

What all share (test): protein-binding microarray (PBM); PBM: ~300 nM protein, 6 mM HEPES pH 7.8, 80 mM KCl, 0.5 mM EDTA, 0.5 mM EGTA, 6% glycerol, 35 ng/ul poly-dIdC, 1% milk, 1 h, room temperature; Ap Aiptasia and Nv Nematostella (sea anemones) / Co Capsaspora / Aq Amphimedon (sponge) / Dm Drosophila / Hu human; RHD is the Rel homology domain; high values mean tight binding
Common to all, as to conditions: dsDNA, one strand shown

For one assay, the target named is T1, GST-Ap-NF-kB RHD (Exaiptasia pallida (Aiptasia), UniProt A0A913YAJ5 2-422).
T1 sequence: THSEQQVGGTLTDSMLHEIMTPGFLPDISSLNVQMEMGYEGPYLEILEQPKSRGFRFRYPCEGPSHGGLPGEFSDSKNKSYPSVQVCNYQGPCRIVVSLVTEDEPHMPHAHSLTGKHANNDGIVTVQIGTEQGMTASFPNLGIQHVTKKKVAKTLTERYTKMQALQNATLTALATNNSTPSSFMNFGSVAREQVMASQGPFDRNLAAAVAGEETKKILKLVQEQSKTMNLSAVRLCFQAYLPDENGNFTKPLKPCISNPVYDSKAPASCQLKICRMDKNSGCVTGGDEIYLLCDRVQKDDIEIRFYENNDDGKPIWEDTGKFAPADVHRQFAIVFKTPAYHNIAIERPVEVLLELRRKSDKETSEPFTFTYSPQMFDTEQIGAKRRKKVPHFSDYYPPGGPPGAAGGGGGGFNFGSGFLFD

Assay [1] deals with T2, GST-Nv-NF-kB (Cys allele) (Nematostella vectensis, UniProt E5G601 2-411).
T2 sequence: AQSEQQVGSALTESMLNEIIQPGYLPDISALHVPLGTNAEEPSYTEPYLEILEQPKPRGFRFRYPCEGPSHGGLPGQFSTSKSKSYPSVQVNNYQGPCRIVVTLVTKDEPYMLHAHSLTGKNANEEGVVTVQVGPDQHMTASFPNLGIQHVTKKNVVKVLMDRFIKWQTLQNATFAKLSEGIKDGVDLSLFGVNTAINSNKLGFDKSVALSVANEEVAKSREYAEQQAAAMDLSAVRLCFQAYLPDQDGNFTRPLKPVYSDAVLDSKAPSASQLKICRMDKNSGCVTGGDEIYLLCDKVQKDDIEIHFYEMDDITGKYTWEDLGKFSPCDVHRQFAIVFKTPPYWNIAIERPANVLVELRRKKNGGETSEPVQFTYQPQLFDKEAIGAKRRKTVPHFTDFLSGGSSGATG

Assay [2] addresses T3, GST-Nv-NF-kB (Ser allele) (Nematostella vectensis, UniProt A7UNT2 2-411).
T3 sequence: T2 sequence with Q21R, C66S, S207N, E215Q, V217A, E225K, A268E, D399E

Another assay addresses T4, GST-Co-NF-kB (Capsaspora owczarzaki, UniProt F1ARL5 200-546).
T4 sequence: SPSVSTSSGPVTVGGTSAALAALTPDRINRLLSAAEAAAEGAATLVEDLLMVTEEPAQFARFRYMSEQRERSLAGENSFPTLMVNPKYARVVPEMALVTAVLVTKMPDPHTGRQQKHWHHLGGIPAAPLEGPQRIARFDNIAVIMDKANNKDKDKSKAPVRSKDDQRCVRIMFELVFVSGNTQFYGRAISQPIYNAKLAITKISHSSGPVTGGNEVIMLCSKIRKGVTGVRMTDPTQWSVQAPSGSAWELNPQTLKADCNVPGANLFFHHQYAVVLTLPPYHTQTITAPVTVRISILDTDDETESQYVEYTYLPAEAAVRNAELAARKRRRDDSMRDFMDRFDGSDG

Another assay has as its target T5, GST-Dm-Relish (Drosophila melanogaster, UniProt Q94527 99-473).
T5 sequence: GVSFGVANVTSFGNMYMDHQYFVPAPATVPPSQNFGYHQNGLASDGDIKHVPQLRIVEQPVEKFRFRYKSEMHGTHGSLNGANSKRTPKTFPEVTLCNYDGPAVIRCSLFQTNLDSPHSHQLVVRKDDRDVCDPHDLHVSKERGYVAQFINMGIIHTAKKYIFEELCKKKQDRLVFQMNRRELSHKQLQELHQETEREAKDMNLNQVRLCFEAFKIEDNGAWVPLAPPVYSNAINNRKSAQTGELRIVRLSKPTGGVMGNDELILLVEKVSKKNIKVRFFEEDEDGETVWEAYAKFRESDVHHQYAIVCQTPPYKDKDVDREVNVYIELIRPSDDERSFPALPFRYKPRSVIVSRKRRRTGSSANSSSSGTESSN

A further assay deals with T6, GST-Aq-NF-kB (Amphimedon queenslandica, UniProt A9Y5G7 2-389).
T6 sequence: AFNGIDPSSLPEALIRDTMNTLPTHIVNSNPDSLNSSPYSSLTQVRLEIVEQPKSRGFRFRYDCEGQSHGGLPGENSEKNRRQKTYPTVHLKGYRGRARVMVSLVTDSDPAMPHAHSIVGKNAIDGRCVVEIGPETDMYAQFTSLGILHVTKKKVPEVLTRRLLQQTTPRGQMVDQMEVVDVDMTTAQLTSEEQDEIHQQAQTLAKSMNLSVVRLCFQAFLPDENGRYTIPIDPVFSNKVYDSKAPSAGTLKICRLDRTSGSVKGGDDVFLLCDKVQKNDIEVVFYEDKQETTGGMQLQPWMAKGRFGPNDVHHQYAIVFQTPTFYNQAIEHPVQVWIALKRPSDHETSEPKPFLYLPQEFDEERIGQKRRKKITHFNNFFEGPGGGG

The next assay concerns the target GST-Hu-p50 (Homo sapiens, UniProt P19838 7-356).

Sequence of GST-Hu-p50 (P19838 7-356): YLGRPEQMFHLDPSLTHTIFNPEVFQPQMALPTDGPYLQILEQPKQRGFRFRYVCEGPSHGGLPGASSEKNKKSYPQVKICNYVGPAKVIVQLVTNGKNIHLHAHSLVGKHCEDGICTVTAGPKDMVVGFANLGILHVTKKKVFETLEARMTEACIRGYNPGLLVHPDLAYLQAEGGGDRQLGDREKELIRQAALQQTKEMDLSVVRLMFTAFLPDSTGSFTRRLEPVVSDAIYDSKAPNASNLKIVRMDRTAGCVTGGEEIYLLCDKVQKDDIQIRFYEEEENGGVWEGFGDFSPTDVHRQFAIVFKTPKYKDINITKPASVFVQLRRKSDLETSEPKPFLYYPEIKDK

Regarding “CCGATTAACATCAAAAAATCCCGTGATGTTAATCGGGTCTTGATTCGCTTGACGCTGCTG”, the binding signal with GST-Ap-NF-kB RHD is 5.57 z-score; in assay [1] it was 6.22 z-score; in assay [2], 5.2 z-score; with GST-Co-NF-kB, 2.99 z-score; with GST-Dm-Relish it was 8.31 z-score; in the assay with GST-Aq-NF-kB, 6.71 z-score. This sequence had a binding signal with GST-Hu-p50 of 4.97 z-score.
As to “CCGATTAACATCAACGTCCCCCCTGATGTTAATCGGGTCTTGATTCGCTTGACGCTGCTG”, the binding signal with GST-Ap-NF-kB RHD was found to be 5.15 z-score; in assay [1], 3.81 z-score; in assay [2], 4.61 z-score; in the assay with GST-Co-NF-kB, 5.29 z-score; in the assay with GST-Dm-Relish it was 4.4 z-score; in the assay with GST-Aq-NF-kB, 4.66 z-score. Also, the binding signal with GST-Hu-p50 came out at 3.74 z-score.
In the case of “CCGATTAACATCAAGAAAGTCCCTGATGTTAATCGGGTCTTGATTCGCTTGACGCTGCTG”, the binding signal with GST-Ap-NF-kB RHD stood at 7.56 z-score; in assay [1], 8.86 z-score; in assay [2], 8.7 z-score; in the assay with GST-Co-NF-kB, 1.38 z-score; with GST-Dm-Relish, 7.13 z-score; with GST-Aq-NF-kB it was 6.74 z-score. In addition, in the assay with GST-Hu-p50, the binding signal came out at 6.05 z-score.
For “CCGATTAACATCAGGGAATTTGATGATGTTAATCGGGTCTTGATTCGCTTGACGCTGCTG”, the binding signal in the assay with GST-Ap-NF-kB RHD was 3.63 z-score; in assay [1], 4.8 z-score; in assay [2] it was 5.71 z-score; with GST-Co-NF-kB, 3.17 z-score; in the assay with GST-Dm-Relish, 2.77 z-score; with GST-Aq-NF-kB, 3.69 z-score. Besides, the binding signal in the assay with GST-Hu-p50 was 3.22 z-score.
Consider “CCGATTAACATCAAAAGATCCCCTGATGTTAATCGGGTCTTGATTCGCTTGACGCTGCTG”, for which the binding signal with GST-Ap-NF-kB RHD came out at 8.32 z-score; in assay [1], 8.42 z-score; in assay [2], 9.3 z-score; with GST-Co-NF-kB it was 5.39 z-score; in the assay with GST-Dm-Relish it was 9.75 z-score; with GST-Aq-NF-kB, 7.5 z-score. In the assay with GST-Hu-p50, this sequence displayed a binding signal of 6.41 z-score.
As for “CCGATTAACATCAGGGTAATACCTGATGTTAATCGGGTCTTGATTCGCTTGACGCTGCTG”, the binding signal with GST-Ap-NF-kB RHD was determined as 4.26 z-score; in assay [1] it was 5.72 z-score; in assay [2], 3.69 z-score; with GST-Co-NF-kB, 2.23 z-score; with GST-Dm-Relish, 3.92 z-score; with GST-Aq-NF-kB, 7.45 z-score. The binding signal in the assay with GST-Hu-p50 was 2.82 z-score.
As for “CCGATTAACATCAGGGGGATTAATGATGTTAATCGGGTCTTGATTCGCTTGACGCTGCTG”, the binding signal in the assay with GST-Ap-NF-kB RHD was 6.25 z-score; in assay [1], 6.39 z-score; in assay [2], 7.21 z-score; with GST-Co-NF-kB, 6.77 z-score; with GST-Dm-Relish it was 5.97 z-score; with GST-Aq-NF-kB it was 5.39 z-score. In addition, in the assay with GST-Hu-p50, the binding signal was determined as 6.36 z-score.
As for “CCGATTAACATCAAGGGGGGTGCTGATGTTAATCGGGTCTTGATTCGCTTGACGCTGCTG”, the binding signal with GST-Ap-NF-kB RHD came to 4.44 z-score; in assay [1], 3.89 z-score; in assay [2] it was 3.43 z-score; in the assay with GST-Co-NF-kB, 3.26 z-score; with GST-Dm-Relish, 4.11 z-score; with GST-Aq-NF-kB, 4.32 z-score. Further, in the assay with GST-Hu-p50, the binding signal worked out at 4.67 z-score.
On to “CCGATTAACATCAGGGGGGACCCTGATGTTAATCGGGTCTTGATTCGCTTGACGCTGCTG”, for which the binding signal with GST-Ap-NF-kB RHD is 6.34 z-score; in assay [1], 4.19 z-score; in assay [2] it was 3.73 z-score; in the assay with GST-Co-NF-kB it was 4.11 z-score; with GST-Dm-Relish, 6.14 z-score; with GST-Aq-NF-kB, 5.92 z-score. This sequence also displayed a binding signal with GST-Hu-p50 of 4.27 z-score.
Consider “CCGATTAACATCAAAAGTCCCCGTGATGTTAATCGGGTCTTGATTCGCTTGACGCTGCTG”, for which the binding signal with GST-Ap-NF-kB RHD was 8.32 z-score; in assay [1], 8.18 z-score; in assay [2], 7.85 z-score; in the assay with GST-Co-NF-kB, 4.26 z-score; with GST-Dm-Relish, 9.25 z-score; in the assay with GST-Aq-NF-kB, 7.44 z-score. In the assay with GST-Hu-p50, this sequence registered a binding signal of 6.58 z-score.
For the sequence “CCGATTAACATCAGGGAAACTAATGATGTTAATCGGGTCTTGATTCGCTTGACGCTGCTG”, the binding signal with GST-Ap-NF-kB RHD was 2.58 z-score; in assay [1], 3.94 z-score; in assay [2] it was 4.37 z-score; with GST-Co-NF-kB it was 3.69 z-score; in the assay with GST-Dm-Relish, 1.22 z-score; in the assay with GST-Aq-NF-kB, 3.45 z-score. Further, the binding signal in the assay with GST-Hu-p50 came out at 2.79 z-score.
Regarding “CCGATTAACATCAGGGGGTTGACTGATGTTAATCGGGTCTTGATTCGCTTGACGCTGCTG”, the binding signal with GST-Ap-NF-kB RHD came to 4.64 z-score; in assay [1], 3.2 z-score; in assay [2] it was 3.62 z-score; with GST-Co-NF-kB, 1.93 z-score; with GST-Dm-Relish, 4.51 z-score; with GST-Aq-NF-kB, 3.95 z-score. The binding signal with GST-Hu-p50 worked out at 4.25 z-score.
